# Abeta rescue: qHTS for compounds that reverse cellular toxicity of Amyloid beta (A-beta) peptide in yeast: Primary Screen; yeast expressing A-beta42, growth rescue, OD600, 48 h; response scale: 0% DMSO, 100% iron-clioquinol control; Potency, µM (top dose mostly 46.1 µM), hits mostly activators; hit rate 0.063% among 410,000; also: nearly all actives have a fitted effect of over 55% in size
#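 Yeast growth medium received pinned compounds, then yeast cells expressing toxic A-beta were added; plates incubated at 30 C for 48 hr. Growth read as absorbance at 600 nm, normalized to DMSO and equimolar FeCl3 plus clioquinol controls.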
# AT treatment: qHTS Assay for Identifying a Potential Treatment of Ataxia-Telangiectasia; F2112 A-T fibroblasts, KAP-1 phosphorylation AlphaLISA; neocarzinostatin DNA damage 30 min before lysis; Potency, µM (series often up to 57.5 µM), inactives show at the top dose activation, most hits filed as activators; hit rate 0.19% among 320,000; also: % of control where 0% means no effect; nearly all actives have a fitted effect of over 45% in size
#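 hTERT-immortalized A-T patient fibroblasts (F2112), 500 cells/well in OPTI-MEM, 1% FBS, got compounds for 60 min, then NCS for 30 min at 37C. Lysates were then assayed for phospho-KAP-1 by AlphaLISA (anti-pKAP1 donor, anti-KAP1 acceptor beads), 6 hr at 25C.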
# aSyn rescue: qHTS of alpha-syn Inhibitors; Yeast expressing alpha-synuclein, growth rescue, BacTiter-Glo, 24 h; Potency, µM (doses to about 46.1 µM), inactives show at the highest dose growth rescue (activation), most hits filed as activators; hit rate 0.14% among 370,000; AID 652106, 2013; also: % of control where 0% means no effect; nearly all actives have a fitted effect of over 65% in size
#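 Readout is rescue of growth in alpha-synuclein-expressing yeast, so inhibitors of toxicity appear as activators. Growth after 24 hr at 30 deg C in galactose medium is quantified by luminescence.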
# TDP43 rescue: qHTS of TDP-43 Inhibitors; TDP-43 expressing yeast growth rescue, BacTiter-Glo, 24 h; Potency, µM (highest dose often 46.1 µM), for inactives: at the highest dose growth rescue (activation), usual class: activators; hit rate 1.8% among 410,000; also: % of control where 0% means no effect; nearly all actives have a fitted effect of over 50% in size
#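 Luminescence from BacTiter-Glo reports growth of TDP-43-expressing yeast after 24 hr at 30 deg C with compound. Cells were raffinose-pregrown to mid-log, then seeded in galactose medium at OD600=0.02.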
# Mito fusion act: qHTS Assay for Small Molecule Inhibitors of Mitochondrial Division or Activators of Mitochondrial Fusion | Potency, µM (top dose mostly 46.1 µM), for inactives: at the top dose growth rescue (activation), actives largely listed as activators | S. cerevisiae fusion-defective mutant growth rescue, CellTiterGlo 48 h | hit rate 0.23% among 320,000 | AID 485298, 2010; also: % of control where 0% means no effect; nearly all actives have a fitted effect of over 45% in size
#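 Read-out: ATP-based luminescence (CellTiterGlo, 10 min ambient) reporting growth of fusion-defective ts yeast after 48 hours at 37C on glycerol/ethanol YPEG medium in the presence of compound.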
# Glioma ERSR ind: qHTS for Inducers of the Endoplasmic Reticulum Stress Response (ERSR) in Human Glioma: qHTS | U87-MG GRP78 promoter luciferase reporter, 16 h | Potency, µM, for the others: top-dose activation, usual class: activators | hit rate 0.02% among 420,000; also: series mostly up to about 76 µM; % of control where 0% means no effect; nearly all actives have a fitted effect of over 35% in size
#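 Stably transfected U87-MG glioma cells carrying a GRP78-based luciferase sensor; 16 h compound incubation. Luminescence end-point read 10 min after Bright-Glo addition at room temperature.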
# Active calls of the source: *; i = inactive; ? = inconclusive; · = no result shown; [ ] = remark or other dose. In the library only some 2.1% were active in any assay of this set; here they are far more common. Calls follow the shape of the dose curve; as a rule, active = well fitted curve in the direction sought with a large enough effect; inconclusive = small, poorly fitted or top-dose-only effect, or another doubt; inactive = no such curve, though single readings can be large; an effect the other way counts as inactive or inconclusive. Potency is read from the fitted curve at half-maximal effect.
SMILES,Abeta rescue,AT treatment,aSyn rescue,TDP43 rescue,Mito fusion act,Glioma ERSR ind
C=CS(=O)(=O)c1c2cc(OC)ccc2nc2ccc(OC)cc12,i,·,-42%,3.5µM*,·,-12%
N/C(=N\OC(=O)c1ccc(Cl)cc1Cl)c1ccc(Cl)cc1,i,1%,-42%,10%,13%,-6%
Cc1nc([N+](=O)[O-])c(Br)n1CC(=O)c1ccc(Cl)cc1,i,·,1%,13µM*,-9%,-15%
O=C(Cn1cc(C(=O)c2cccs2)c2ccccc21)Nc1ccc(Br)cc1,i,·,·,-5%,·,-3%
Cc1cc(-c2ccc(C)c(S(=O)(=O)NCCc3ccc(S(N)(=O)=O)cc3)c2)on1,i,12%,5%,8%,0%,-4%
CCOc1ccc(Nc2ncnc3c2nc2n3CCCCC2)cc1,i,·,·,13µM*,·,-1%
CC(C)Cc1nc2cc(NS(=O)(=O)N(C)C)cc(C(=O)N3CCc4sccc4C3)c2n1C,·,·,·,·,·,8%
Cc1ccsc1C(=O)Nc1n[nH]c(C(F)(F)F)n1,i,7%,8%,35µM*,0%,2%
COc1ccc(CCNc2ncnc3sc(C(=O)N(C)C)c(C)c23)cc1OC,·,·,·,·,·,5%
Cc1cc(Cl)ccc1-c1nc(NCc2ccccc2)nc2ccsc12,i,·,24%,?,·,4%
O=C(Nc1ccccc1)c1cccc2c(-c3cccnc3)coc12,i,·,0%,14µM*,·,2%
CCOC(=O)C1=C(C)NC(C)=C(C(=O)OC)[C@@H]1c1cccc([N+](=O)[O-])c1,·,·,·,·,·,-4%
C/C=C(/CC[C@@H](C)[C@H]1CCC2C3=CC[C@H]4[C@H](C)[C@@H](O)CC[C@]4(C)C3CC[C@@]21C)C(C)C (some centres not stated),·,·,·,·,·,-4%
CCOC(=O)CNC(=O)N1[C@H](c2cccs2)[C@@H](C)C(=O)[C@@H](C)[C@@H]1c1cccs1,i,·,·,2%[9.22 µM],·,-2%
Cc1ccc(NC(=O)Cn2ccn(Cc3ccc(Cl)cc3)c(=O)c2=O)cc1C,i,·,·,-11%,·,-3%
Fc1ccc2cnc(-c3ccccc3)c(-c3ccc(C(F)(F)F)cc3)c2c1,i,9%,-15%,48%,-17%,5%
Oc1c(-c2cc(-c3ccco3)[nH]n2)ccc2ccccc12,i,-4%,-31%,10µM*,?,4%
Cc1ccc(-c2cc(O)cc3sc(=O)oc23)cc1C,·,14%,-18%,11µM*,?,0%
NC(=O)CSc1nc2ccc([N+](=O)[O-])cc2[nH]1,i,-1%,4%,-8%,14µM*,-6%
COc1ccccc1C(=O)N[C@@H]1c2ccccc2C2(CCN(Cc3cnn(C)c3C)CC2)[C@H]1O,·,·,·,·,·,-1%
COc1ccccc1OCC(=O)Sc1ccc(C)cc1,i,-5%,25%,?,4%,-1%
CCOC(=O)C1CCCN(C(=O)c2ccc(NC(=O)c3nsc4ccccc34)cc2)C1 (configuration not stated),i,·,·,?,·,-2%
COc1cc(/C=C/C(=O)c2ccc(O)cc2)ccc1OCC#N,i,2%,1%,-9%,2%,-9%
COCCOC(=O)C1=C(C)NC(C)=C(C(=O)OC/C=C/c2ccccc2)C1c1cccc([N+](=O)[O-])c1 (configuration not stated),·,·,21%,·,5.8µM*,-4%
COc1ccc(Nc2ncnc3c2cnn3Cc2ccc(C)cc2)cc1,i,2%,1%,0%,-4%,-2%
SMILES,Abeta rescue,AT treatment,aSyn rescue,TDP43 rescue,Mito fusion act,Glioma ERSR ind
O=C(CSc1nc2ccc(Cl)cc2o1)NCc1ccc2c(c1)OCO2,i,·,-2%,?,17%,-5%
C(=N/Nc1nc(-c2ccccc2)cc(-c2ccccc2)n1)/c1cccnc1,i,0%,8%,14µM*,?,8%
O=C(Nc1cc(NC(=O)c2ccccc2Cl)ccc1Cl)c1ccccc1,i,·,·,?,·,0%
Cc1ccc(Nc2ncc(C(=O)N3CCN(c4ccc(F)cc4)CC3)c3ccccc23)cc1Cl,i,·,·,13µM*,·,-1%
Cc1cccc(OCC(=O)NCc2ccc3c(c2)CCN3C(=O)c2ccccc2)c1,i,·,·,25µM*,·,-2%
CC(=O)Nc1cccc(N)c1,i,-3%,-5%,28%,6%,0%
Cc1[nH]c2c(Br)cccc2c1[C@H]1[C@@H](CC#N)C1(C)C,i,·,-21%,22µM*,21%,-3%
CSc1ccccc1C(=O)NCC1Cc2cccc(-c3ncccc3C)c2O1 (configuration not stated),·,·,·,·,·,-2%
COc1cc(C)c(CN2C[C@H](Sc3ccccn3)C[C@H]2C(=O)N(C)C)cc1C,·,·,·,·,·,-2%
Cc1ccc(Cn2c(C(CO)Nc3nc(-c4ccc(Cl)c([N+](=O)[O-])c4)cs3)nc3ccccc32)cc1 (configuration not stated),i,·,?,25µM*,·,-4%
COc1ccc(-n2c(-c3cnccn3)n[nH]c2=S)cc1,i,-9%,3.5µM*,-19%,-2%,-1%
CN(Cc1cnc2nc(N)nc(N)c2n1)c1ccc(C(=O)NC(CCC(=O)O)C(=O)O)cc1 (configuration not stated),i,·,2%,16µM*,·,-5%
O=C1CCCN1CCCN=c1c([N+](=O)[O-])nn(-c2ccc(Cl)cc2)n1O,i,5%,-1%,14µM*,2%,-7%
Cc1ccc(NC(=O)c2ccccc2F)cc1S(=O)(=O)N1CCCCCC1,i,3%,5%,20µM*,10%,-5%
c1ccc(CCNc2ncnc3c2cnn3-c2ccccc2)cc1,i,5%,-18%,16µM*,?,8%
COC(=O)C1CCN(Cc2ccc3c(c2)CN(C(=O)c2cc4ccccc4n2C)CCO3)CC1,·,·,·,·,·,-4%
Cc1ccc(C(=O)/C=C/C(=O)c2ccc(C)cc2)cc1,i,25µM*,-2%,?,-5%,3%
Cc1cccc(Nc2c3c(nc4nncn24)CCC3)c1,i,·,·,18µM*,·,·
COc1cccc(/C=C2\SC(=S)N(NS(=O)(=O)c3ccc(C)cc3)C2=O)c1OC,·,-12%,·,·,5µM*,·
Cc1c(C(=O)NCC2COCCO2)cnn1-c1ncc2c(n1)-c1ccccc1CC2 (configuration not stated),·,·,·,·,·,1%
Fc1ccc(Nc2ncnc3sc4c(c23)CCC4)cc1,i,-1%,32µM*,18µM*,-11%,-1%
Cn1c2nc3ccccc3c-2nc2ccccc21,i,·,16µM*,20%,·,2%
